Records with an inconclusive call do not appear. Calls of active or inactive are those of the source. The calls were made as follows: active = hit-call score of the fitted dose curve at least 0.9, where 1 is the maximum; inconclusive = response in the unintended direction; inactive = score below 0.9.
The compounds below were run against Estrogen receptor (Homo sapiens) (UniProt P03372) (assay: OT_ER_ERaERa_0480: Odyssey Thera (OT) 8-hour HEK293T Protein-Complementation Assay for Estrogen Receptor-alpha/-alpha Homodimer (AID 2283351);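 also: rise in fluorescence from reassembled reporter fragments on ERα LBD homodimer in nucleus or whole cell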).
Chain of Estrogen receptor (Homo sapiens) (P03372 whole entry, looked up, the tested form may be a part): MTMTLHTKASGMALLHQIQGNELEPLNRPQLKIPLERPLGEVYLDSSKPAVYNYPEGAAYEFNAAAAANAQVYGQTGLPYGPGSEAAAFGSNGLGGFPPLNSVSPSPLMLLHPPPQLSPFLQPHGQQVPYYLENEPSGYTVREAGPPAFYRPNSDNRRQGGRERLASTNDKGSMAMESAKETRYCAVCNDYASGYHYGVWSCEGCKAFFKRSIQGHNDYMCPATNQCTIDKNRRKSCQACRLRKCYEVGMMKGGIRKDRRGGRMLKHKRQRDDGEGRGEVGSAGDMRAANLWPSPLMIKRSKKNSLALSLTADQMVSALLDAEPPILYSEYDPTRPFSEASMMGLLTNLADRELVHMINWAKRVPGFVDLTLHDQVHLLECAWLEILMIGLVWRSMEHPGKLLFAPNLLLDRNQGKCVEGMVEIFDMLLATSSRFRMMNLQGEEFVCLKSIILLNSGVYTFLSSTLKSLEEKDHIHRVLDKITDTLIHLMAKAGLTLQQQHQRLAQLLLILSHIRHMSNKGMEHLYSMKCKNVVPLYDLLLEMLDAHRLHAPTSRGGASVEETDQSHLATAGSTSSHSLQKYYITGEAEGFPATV
Description: OT_ER_ERaERa_0480 is a cell-based assay that uses HEK293T, a human kidney cell line, with measurements taken at 8 hours after chemical dosing in a 384-well plate.OT_ER_ERaERa_0480 is one of one assay component(s) measured or calculated from the OT_ER_ERaERa_0480 assay. It is designed to make measurements of protein fragment complementation, a form of binding reporter, as detected with fluorescence intensity signals by Protein-fragment Complementation technology.Data from the assay component OT_ER_ERaERa_0480 was analyzed into 1 assay endpoint. This assay endpoint, OT_ER_ERaERa_0480, was analyzed in the positive analysis fitting direction relative to DMSO as the negative control and baseline of activity. Using a type of binding reporter, measures of receptor for gain-of-signal activity can be used to understand the binding at the pathway-level as they relate to the gene ESR1. Furthermore, this assay endpoint can be referred to as a primary readout, because the performed assay has only produced 1 assay endpoint. To generalize the intended target to other relatable targets, this assay endpoint is annotated to the nuclear receptor intended target family, where the subfamily is steroidal.
Protein-fragment complementation assay, or PCA, is a method for the identification and quantification of protein-protein interactions. In the PCA, the proteins of interest ("bait" and "prey") are each covalently linked to fragments of a third protein (e.g. DHFR, which acts as a "reporter"). Interaction between the bait and the prey proteins brings the fragments of the reporter protein in close proximity to allow them to form a functional reporter protein whose activity can be measured. The OT ER alpha / ER alpha assay is a homodimer PCA of the ligand binding domain (amino acids 310-547) of human ER alpha stably expressed in HEK293T cells. […] Fluorescent signal in the basal state of the assay is very low and is primarily punctuate and cytoplasmic. Modulation of this assay is quantified as an increase in mean fluorescence intensity in the nucleus (for agonists) or in the nucleus and cytoplasm (antagonists) relative to vehicle controls, and can be quantified on a high content imaging device or a laser scanning cytometer. The latter instrument is favored for this assay because of the rapid mode of data acquisition, the ability to acquire data from the entire cell population in a well (as opposed to a fraction of the well on the high content devices) and the larger dynamic range typically achieved with this instrument. To assess sensitivity of the ER alpha/ER alpha LBD assay to ligand, cells were treated with the ER agonist 17 beta-estradiol (E2) in 10-point concentration- response format for 8 hours and monitored response on a laser scanning plate cytometer (Acumen eX3; TTP Lab Tech).
`CC(=O)C1=C(C)[C@@H]2C[C@@]3(C1)[C@H](C)CC[C@H]3C2(C)C` was tested, and the AC50 was 21.6 µM (active).
For `CCCCCCCCCCCCS`, the outcome was “inactive”.
In the case of `O=S(=O)(O)c1cc(S(=O)(=O)O)c2c(N=Nc3ccccc3)c(O)ccc2c1`, the outcome is reported as “inactive”.
For `CCNC(=S)NCC`, the outcome was “inactive”.
`FC(F)(F)c1ccc(Cl)c(Cl)c1` was tested, and the outcome was “inactive”.
`CC(C)C(=O)c1ccccc1` was tested, and the outcome was “inactive”.
`CC(O)CNCC(C)O` (stereo not given) was tested, and the outcome was “inactive”.
In the case of `c1coc(CNc2ncnc3nc[nH]c23)c1`, the outcome is reported as “inactive”.
`CCC(C)COC(=O)CC(C)C` (stereo not given) was tested, and the outcome was “inactive”.
In the case of `O=C(O)CS`, the outcome is reported as “inactive”.
With `CCCC(O)C(CC)CO` (stereo not given) the outcome was “inactive”.
For `NC(N)=S`, the outcome was “inactive”.
With `CC(C)(CO)CO` the outcome was “inactive”.
With `CCC(C)(C)C1CCC(OC)CC1` (stereo not given) the outcome was “inactive”.
For `CN(C)C(=O)Nc1ccccc1`, the outcome was “inactive”.
For `CNC(=C[N+](=O)[O-])NCCSCc1ccc(CN(C)C)o1`, the outcome was “inactive”.
With `COc1ccccc1O` the outcome was “inactive”.
In the case of `CCCCN(CCCC)CCCCCCN(CCCC)CCCC`, the outcome is reported as “inactive”.
`OC[C@H]1O[C@@H](O[C@H]2[C@H](O)[C@@H](O)[C@H](O)O[C@@H]2CO)[C@H](O)[C@@H](O)[C@H]1O` was tested, and the outcome was “inactive”.
With `CCC(=O)OC(C)(C)C1CC=C(C)CC1` (stereo not given) the outcome was “inactive”.
In the case of `CCO[Si](CC)(OCC)OCC`, the outcome is reported as “inactive”.
In the case of `NC(=O)c1cccnc1`, the outcome is reported as “inactive”.
In the case of `[O-]/[N+](=N\O)c1ccccc1`, the outcome is reported as “inactive”.
In the case of `CCCCCCOc1ccc(O)cc1`, the AC50 is reported as 18.3 µM (active).
`CCCCCCCCCCOC(=O)c1ccccc1C(=O)OCCCCCCCC` was tested, and the outcome was “inactive”.
With `CC(=O)C1C(=O)C=C(C)OC1=O` (stereo not given) the outcome was “inactive”.
With `c1ccc(OCCOc2ccccc2)cc1` the outcome was “inactive”.
`C=CCCCCCCCCC(=O)OCC` was tested, and the outcome was “inactive”.
`CC12CCC(C1)C(C)(C)C2O` (stereo not given) was tested, and the outcome was “inactive”.
`CCCCCCCC(=O)N(C)C` was tested, and the outcome was “inactive”.
`CCCCOCCOCCO` was tested, and the outcome was “inactive”.
In the case of `CC1=CCC(=C(C)C)CC1`, the outcome is reported as “inactive”.
For `CCc1cccc(O)c1`, the outcome was “inactive”.
With `C1=COCCC1` the outcome was “inactive”.
In the case of `CCCCCCCCCCCCN1CCOCC1`, the outcome is reported as “inactive”.
For `OCC=Cc1ccccc1`, the outcome was “inactive”.
In the case of `CCCC[N+](C)(CCCC)CCCC`, the outcome is reported as “inactive”.
`COC(=O)C(C)Oc1ccc(Oc2ncc(C(F)(F)F)cc2Cl)cc1` (stereo not given) was tested, and the outcome was “inactive”.
`CCCCCCCCOC(C)=O` was tested, and the outcome was “inactive”.
In the case of `CCC(C)(C)C1CCC(=O)CC1`, the outcome is reported as “inactive”.

Reference: PubChem BioAssay (EPA / NIEHS)
